# Shown are actives, neighbours in structure and some others; about 8.8% of the full set was active somewhere.
# KB-3-1 tox: qHTS assay for MDR1-selective chemotherapeutics: Primary screen using the parental adenocarcinoma cell KB-3-1 | KB-3-1 viability, CellTiter-Glo ATP luminescence, 72 h | Potency, µM (titrated, usually from 46.1 µM), hits mostly cytotoxic | 1.4% of 400,000 active | AID 1347075, 2019; further: potency means the concentration at half of the fitted maximal effect; nearly all actives have a fitted effect of over 60% in size
#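 Multi-concentration cytotoxicity screen in KB-3-1 cells grown in DMEM lacking phenol red with 10% FBS. After 72 h at 37 °C with compound, ATP-dependent luminescence was recorded.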
# HT1080 IDH1KD tx: qHTS for induction of synthetic lethality in tumor cells producing 2HG: qHTS for the HT-1080-IDH1KD cell line | HT-1080 IDH1 knockdown viability, ATP luminescence, 48 h | Potency, µM (series often up to 46.1 µM), for the others: at the top dose activity, negative = toxicity, hits mostly cytotoxic | 2% of 360,000 active | AID 686971, 2013;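 further: potency means the concentration at half of the fitted maximal effect; 0% = DMSO wells and -100% = cell-free medium wells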
#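 After a 2 h attachment period, IDH1KD HT-1080 cells took pin-transferred compound for 48 h at 37 °C; ATP-based luminescence after 10 min room-temperature reagent incubation reported viability.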
# IL1B secr inh: qHTS for Inhibitors of Inflammasome Signaling: IL-1-beta AlphaLISA Primary Screen; THP-1 LPS/ATP IL-1B secretion, AlphaLISA, 16 h; active compounds read low; activity change, % at 57.5 µM; 4.7% of 360,000 active; AID 743279, 2014; in the data active means activity change below about -50%; inconclusive means mostly about -30% to -49%
#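 THP-1 cells pretreated 1 hr with compounds (up to 57.5 uM final), then stimulated with LPS (250 ng/mL final) plus ATP (1.25 mM final); secreted IL-1B measured by AlphaLISA after 16 hr, decreased signal indicating inhibition.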
# HT1080-NT tox: qHTS for induction of synthetic lethality in tumor cells producing 2HG: qHTS for the HT-1080-NT fibrosarcoma cell line | HT-1080-NT fibrosarcoma viability, CellTiter-Glo ATP luminescence, 48 h | Potency, µM (doses to about 46.1 µM), without a hit: at the highest dose activity, negative = less viability, hits mostly cytotoxic | 1.6% of 360,000 active | AID 686970, 2013;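 further: NT is the 2HG producing partner of a matched IDH1 knockdown line; potency means the concentration at half of the fitted maximal effect; 0% = DMSO-treated cells and -100% = media-only wells without cells; nearly all actives have a fitted effect of over 55% in size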
#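 750 cells/well, RPMI + 5% FBS; 2 h settle, compound pin-transfer, 48 h at 37 degrees C. CellTiter-Glo 10 min RT, luminescence. Normalized to DMSO and media-only wells.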
# KB-V1 cytotox: qHTS assay for MDR1-selective chemotherapeutics: Primary screen using the drug-selected MDR subline cells KB-V1. KB-V1 MDR cells viability, CellTiter-Glo, 72 h. Potency, µM (highest dose often 46.1 µM), usual class: cytotoxic. 3.4% of 400,000 active; further: potency means the concentration at half of the fitted maximal effect; nearly all actives have a fitted effect of over 60% in size
#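 In this primary screen, KB-V1 cells overexpressing P-gp are incubated with library compounds (lowest to highest concentration) for 72 h at 37 degrees C before a luminescent ATP viability read.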
# * = called active by the depositor; i = inactive; ? = inconclusive; . = not tested or not shown. Unless noted, the call rests on the fitted dose curve; in most records, active means well fitted curve in the direction sought with a large enough effect; inconclusive means small, poorly fitted or top-dose-only effect, or another doubt; inactive means no such curve, though single readings can be large; an effect the other way counts as inactive or inconclusive. Unless noted, on the % scale 0 is the no-effect control and ±100 the full control effect.
SMILES,KB-3-1 tox,HT1080 IDH1KD tx,IL1B secr inh,HT1080-NT tox,KB-V1 cytotox
COc1ccc(-c2nc3ccc(NS(=O)(=O)c4ccc(C)cc4)cc3o2)cc1,i,.,.,.,i
COc1ccc(NC(=O)C(Cc2ccccc2)NS(=O)(=O)c2ccc3c(c2)CCN3C(C)=O)cc1 (configuration not stated),i,.,.,.,i
CCOC(=O)CC(NC(=O)c1ccco1)c1ccc(OC)cc1 (configuration not stated),i,-4.8%,12.3,-2.3%,23.1µM*
Oc1ccc2c(c1)c1c3n2CCNC3CCC1 (configuration not stated),i,11.0%,4.3,3.8%,i
Cc1nnc(SCC(=O)c2c(N)n(C)c(=O)n(C)c2=O)n1Cc1ccccc1,?,-29.4%,-53.7*,-4.6%,i
CN(C)c1ccc(-c2nn3c(-c4ccccc4Cl)nnc3s2)cc1,0.581µM*,?,0.1,?,1.16µM*
CC(C)(C)C(=O)/C=C/Nc1ccccc1O,i,12.6µM*,0.0,?,i
CCOC(=O)C1=C(C)NC(SC)=NC1c1ccc(OC)cc1 (configuration not stated),i,0.0%,-50.4*,-0.6%,i
Cc1[nH]c2ccccc2c1C(=O)CSc1nc2ccccc2[nH]1,i,-20.3%,0.0,-23.4%,20.6µM*
O=C(CSc1ccccn1)Nc1nonc1[N+](=O)[O-],?,?,-99.1*,20.6µM*,10.3µM*
O=C1c2ccc(-c3nc4ccccc4o3)cc2C(=O)N1Cc1cccnc1,i,0.0%,14.6,28.5%,i
Cn1c(/C=C/c2ccc(Br)cc2)c([N+](=O)[O-])c(=O)n(C)c1=O,20.6µM*,13µM*,-102.8*,?,?
COc1ccc(NC(=O)CC2C(=O)N(C)C(=S)N2CCc2ccc(F)cc2)cc1 (configuration not stated),?,?,-64.1*,?,?
COc1ccc(-c2csc(CCN3N=C(C)CC3=O)n2)cc1,i,0.0%,-53.0*,-12.1%,?
Cc1ccc(CNC(=O)CCS(=O)(=O)c2ccc3c(c2)CC(C)N3C(=O)C2CC2)cc1 (configuration not stated),20.6µM*,-24.1%,19.6,-13.1%,i
Cc1ccc(-c2nc(NC(=O)c3nn(C)cc3[N+](=O)[O-])sc2C)cc1C,?,4.11µM*,-119.3*,20.6µM*,14.6µM*
CC1(C)C2CCC(C2)C1(C)NC(=O)CNCC1CCCCC1 (configuration not stated),i,-13.4%,-78.2*,-16.8%,i
S=C(Nc1ccc(Cl)cc1Cl)Nc1ccccc1Oc1ccccc1,i,-7.3%,-16.9,-10.5%,i
Oc1[nH]c2ccccc2c1N=NC(=S)NCC1CCCO1 (configuration not stated),i,-5.0%,?,0.7%,11.6µM*
Cc1nn(C(C)C(=O)NCc2cccc(F)c2)c(=O)c2c1sc1ccccc12 (configuration not stated),i,.,.,.,i
O=C(/C=C/c1ccco1)NC(=S)Nc1ccccc1,i,-17.7%,-19.7,-20.6%,i
C[C@@H]1CN([C@@H](C)CO)C(=O)CCCn2nncc2CO[C@H]1CN(C)Cc1cccc2c1OCCCO2,i,-1.1%,14.7,-1.5%,i
O=C(OCCNc1nc(-c2ccccc2)nc2ccccc12)c1cccnc1,i,-2.9%,1.9,-10.5%,?
CN(C)CCCN(C(=O)c1ccc(S(=O)(=O)N2CCc3ccccc3C2)cc1)c1nc2ccc(F)cc2s1,?,16.4µM*,-98.4*,?,?
CCOC(=O)N1CCN(c2ncc3c(n2)CC(c2ccc(OC)c(OC)c2)CC3=O)CC1 (configuration not stated),?,.,.,.,4.11µM*
SMILES,KB-3-1 tox,HT1080 IDH1KD tx,IL1B secr inh,HT1080-NT tox,KB-V1 cytotox
CN(C)c1ccc(/C=C/c2ccnc3c(N)cccc23)cc1,?,.,.,.,i
C=C1[C@@H](O)[C@@H]2O[C@]3(CC[C@H](/C=C/[C@@H](C)[C@@H]4CC(C)=CC5(O[C@H](C[C@@](C)(O)C(=O)OC)CC[C@H]5O)O4)O3)CC[C@H]2O[C@@H]1[C@@H](O)C[C@H](C)[C@H]1OC2(CCCCO2)CC[C@H]1C (some centres not stated),?,1.16µM*,-2.4,0.651µM*,18.4µM*
CCOc1ccccc1CN(CCc1ccc2c(c1)OCO2)Cc1cccc(OC)c1OC,i,.,.,.,?
CCOC(=O)c1c(C)[nH]c(C(=O)N/N=C/c2cc([N+](=O)[O-])ccc2O)c1C,11.6µM*,?,96.5,-25.8%,?
CCOc1cc(/C=N/NC(=O)c2cccnc2)ccc1OCc1ccc(C(=O)OC)o1,i,7.5%,19.6,5.7%,i
CN(C)c1ccc(/C=C/c2c([N+](=O)[O-])c(=O)n(C)c(=O)n2C)cc1,i,-0.7%,-1.1,-3.5%,i
N#C/C(=N\Nc1ccc(Cl)c(Cl)c1)C(=O)C1CC1,16.4µM*,2.91µM*,?,?,?
CN1CCN(C(=O)CN(C)S(=O)(=O)c2ccc3ccccc3c2)CC1,i,0.0%,-7.5,6.6%,i
CCCCNC(=O)c1ccc2c(c1)NC(=O)C(CS(=O)(=O)Cc1cccc(C)c1)N2 (configuration not stated),i,.,.,.,i
Oc1ccccc1/C=N/Nc1cc(N2CCCC2)nc(N2CCCC2)n1,?,-11.9%,-103.2*,-2.3%,i
Cc1ccc(N2C(=O)CSC23C(=O)N(Cc2ccccc2F)c2ccccc23)cc1F (configuration not stated),?,.,.,.,10.3µM*
CCOC(=O)C1(CC2CC2)CCN(Cc2ccc(OC)cc2F)CC1,i,-19.5%,-54.0*,-2.6%,?
CCOC(=O)Nc1ccc2c(c1)N(C(=O)CN)c1ccccc1CC2,i,-0.2%,-63.4*,-11.3%,i
CC(=O)c1c(C)[nH]c(C(=O)OC(C)C(=O)NC2CCCCC2)c1C (configuration not stated),i,-2.4%,8.8,-7.0%,i
